From PubChem BioAssay AID588473 (Sanford-Burnham Center for Chemical Genomics, 2011)
Out of some 350,000 compounds screened, about 1,600 (0.46%) were called active. This excerpt belongs to a sample that is enriched for actives. Unmarked numbers belong to inactive results.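 Rule for the calls: active = activation of at least 50%, plus an integration ratio under a set limit after plate pattern correction; inactive = the rest.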

System: CRF-binding protein / CRF receptor 2 complex (human)
Experiment: activators of CRF-R2 with CRF-BP – cell-based, HEK293, calcium dye fluorescence, uHTS, primary screen (AID 588473);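 note: plate controls were neutral control wells without compound for no effect and CRF at EC100 for full effect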
Conditions: calcium dye fluorescence (FLIPR), at 13.2 µM, stronger effect = higher value, percent of saturating CRF peptide response

`O=C(COc1ccc(Cl)cc1)NC(=S)Nc1ccccc1N1CCOCC1` was tested. Which activation did it give?
The activation was 1.42%.

Which activation does the source give for `CCOc1ccc2nc(/N=C/c3nc(-c4ccccc4)oc3O)sc2c1` here?
The activation was 191% (active).

With `Nc1nc(SCC(=O)NCCN2CCOCC2)nc2sc3c(c12)CCC3` as the compound, how does the activation read?
Its activation is 2.46%.

For `Cc1cc(NS(=O)(=O)c2ccc(NC(=O)c3cccnc3)cc2)nc(C)n1`, which activation is on record?
Its activation is -0.63%.

For `CN(CC(=O)Nc1ccccc1F)CC(=O)Nc1ccccc1Br`, which activation is on record?
The activation was -3.49%.

How did the activation turn out when `CCOC(=O)C1=C(N)N2C(=O)C(C)SC2=C(C(=O)OCC)C1c1cc(OC)c(OC)c(OC)c1` (centres undefined) was run?
The activation was -0.18%.

Which activation does the source give for `CC(=O)Nc1ccc(OC(=O)COc2ccc(Br)cc2)cc1` here?
Its activation is 0.61%.

For `COCCCNC(=S)NC(=O)c1ccc([N+](=O)[O-])cc1`, which activation is on record?
The activation was -0.87%.

For `Cc1cccc(NC(=O)C(C)N2C(=O)C3C4CC(C(Br)C4Br)C3C2=O)c1` (centres undefined), which activation is on record?
The activation was 73.2% (active).

For `COc1ccc(C(=O)NC(=S)NNC(=O)c2c(-c3ccccc3)noc2C)cc1`, which activation is on record?
Its activation is 99.3% (active).

`Cc1cc(NS(=O)(=O)c2ccc(NC(=O)C(C)Oc3cccc(C)c3C)cc2)nc(C)n1` (centres undefined) was tested. Which activation did it give?
Its activation is -1.14%.

Which activation does the source give for `COc1ccccc1-c1nnc(-c2ccc(F)cc2)o1` here?
Its activation is 0.06%.

`N#CC1(NC(=O)COC(=O)CCN=C2NS(=O)(=O)c3ccccc32)CCCCC1` was tested. Which activation did it give?
The activation was 8.71%.

With `Cc1cccc(NC(=O)CN2C(=O)CNC2=O)c1` as the compound, how does the activation read?
Its activation is -0.73%.

How did the activation turn out when `CN(CC(=O)Nc1ccc(C(N)=O)cc1)S(=O)(=O)c1ccc2c(c1)OCCO2` was run?
Its activation is 3.57%.

Which activation does the source give for `COc1ccc(S(=O)(=O)/N=C2\C=C(NS(=O)(=O)c3ccccc3)C(=O)c3ccccc32)cc1` here?
Its activation is -1.4%.

Which activation does the source give for `CCOc1ccc2nc(N3CCCN(C(=O)Nc4ccccc4C)CC3)c(C#N)cc2c1` here?
Its activation is 53.4% (active).

Which activation does the source give for `O=C(Nc1cccc(S(=O)(=O)NC2=NCCC2)c1)C1CCCCC1` here?
Its activation is 1.06%.

How did the activation turn out when `Cc1cc(=O)n2nc(N3CCCC(C(=O)NCc4ccc(Cl)cc4)C3)sc2n1` (centres undefined) was run?
The activation was -0.87%.

Which activation does the source give for `O=C(O)/C=C/c1ccc(S(=O)(=O)N2CCCCCC2)cc1` here?
The activation was -6.06%.

For `CCO[C@H]1OC(C(=O)N2CCN(Cc3ccccc3)CC2)=C[C@@H](c2cn(C(C)=O)c3ccccc23)[C@@H]1CCCO`, which activation is on record?
The activation was -0.99%.

How did the activation turn out when `CCCCCCCC[n+]1cccc(C(=O)N2c3c(nc(N)[nH]c3=O)NC(C)C2C)c1` (centres undefined) was run?
Its activation is -1.35%.

For `CC1(C)C2CCC13CS(=O)(=O)NC3C2` (centres undefined), which activation is on record?
Its activation is -2.27%.

For `CCOc1cc(C=NNC(=O)CCCC(=O)NN=Cc2ccc(O)c(OCC)c2)ccc1O`, which activation is on record?
The activation was -2.14%.

For `O=C(NNC(=S)NC(=O)c1cn(-c2ccccc2)nc1-c1ccccc1)c1ccncc1`, which activation is on record?
Its activation is 27.4%.

`CCCC(=O)Nc1ncnc2c1ncn2[C@@H]1O[C@@H]2OP(=O)(O)OC[C@H]2[C@H]1OC(=O)CCC` was tested. Which activation did it give?
Its activation is -0.33%.

How did the activation turn out when `COc1cc(OC)cc(C(=O)NCC(=O)OCC(=O)NC(C)CCc2ccccc2)c1` (centres undefined) was run?
The activation was -1.06%.

With `COc1ccc(CCNC(=O)CN(c2ccccc2)S(=O)(=O)c2ccccc2)cc1` as the compound, how does the activation read?
The activation was -0.58%.

How did the activation turn out when `Cc1ccc(C)c(NC(=O)COC(=O)Cn2c(C)csc2=O)c1` was run?
The activation was 1.31%.

Which activation does the source give for `CCOC(=O)N1CCN(C(=O)c2nn(-c3ccc(C)cc3)c(=O)c3c2c2ccccc2n3C)CC1` here?
Its activation is 3.98%.

`Cc1ccc(NC(=O)COc2ccc(/C=N\NC(=O)c3cccnc3)cc2)cc1C` was tested. Which activation did it give?
Its activation is 0.37%.

For `O=C(OCc1cn(-c2ccc(Cl)c(Cl)c2)nn1)c1ccccc1Cl`, which activation is on record?
The activation was 5.3%.

Which activation does the source give for `CC(C)n1c(-c2ccncc2)n[nH]c1=S` here?
Its activation is -1.12%.

`Cc1cccc(OCC(=O)Nc2ccc(NC(=O)c3ccco3)c(C)c2)c1` was tested. Which activation did it give?
Its activation is 0.25%.

With `Cc1cccc(N2CCN(C(=O)c3cnn4c(C(F)F)cc(-c5ccccc5)nc34)CC2)c1C` as the compound, how does the activation read?
Its activation is -0.01%.

For `COc1ccc(C(=O)NNC(=O)c2cc(C)[nH]n2)cc1`, which activation is on record?
Its activation is -0.62%.

Which activation does the source give for `Cc1ccc2oc(=O)ccc2c1` here?
The activation was -1.36%.

`O=S1(=O)C=C(SCCN2CCCC2)c2ccccc21` was tested. Which activation did it give?
The activation was 0.69%.

How did the activation turn out when `CCCCNC(=O)c1ccccc1NC(=O)c1ccccc1N(C)S(C)(=O)=O` was run?
The activation was -1.79%.

With `COC(=O)Cc1cc(=O)oc2c(C)c(O)ccc12` as the compound, how does the activation read?
Its activation is 2.46%.

How did the activation turn out when `CCn1c(=O)c2ccccc2n(CC(=O)N2CCCc3ccccc32)c1=O` was run?
The activation was 0.82%.

Which activation does the source give for `CC(=O)Nc1ccc(C(=O)NNC(=O)CCCCC(=O)NNC(=O)c2ccc(NC(C)=O)cc2)cc1` here?
Its activation is -1.83%.

For `CCOC(=O)CC1C(=O)NCCN1c1nc2c(C)cccn2c(=O)c1/C=C1\SC(=S)N(C(C)CC)C1=O` (centres undefined), which activation is on record?
The activation was 177% (active).

Which activation does the source give for `CCN(CC)c1ccc(NC(=O)C2CCC(CNc3c(N4CCCC4)c(=O)c3=O)CC2)c(C)c1` (centres undefined) here?
The activation was -1.59%.

Which activation does the source give for `Cc1cc(NS(=O)(=O)c2ccc(NC(=O)c3cccc(OC(F)F)c3)cc2)nc(C)n1` here?
The activation was 73.2% (active).

With `C=CCO/N=C/C1=C(O)C(C(=O)OC)C(C)(C)CC1=O` (centres undefined) as the compound, how does the activation read?
The activation was 3.2%.

Which activation does the source give for `COc1ccc(C(=O)NNC(=S)NC(=O)c2ccccc2)cc1` here?
The activation was 123% (active).

How did the activation turn out when `CCCCN1C(=O)C(CC(=O)NCc2cccs2)CC(C(=O)N2CCOCC2)=C1C` (centres undefined) was run?
The activation was -1.86%.

With `COc1cc([N+](=O)[O-])cc([N+](=O)[O-])c1NC(=O)N1CCOCC1` as the compound, how does the activation read?
Its activation is -0.3%.

Which activation does the source give for `COc1ccc(SCCN2CCN(CC(C)C)CCC2=O)cc1` here?
Its activation is -0.91%.

Which activation does the source give for `Brc1ccc(C2=CC(c3ccco3)n3ncnc3N2)cc1` (centres undefined) here?
Its activation is 274% (active).

How did the activation turn out when `Cc1onc(-c2ccccc2)c1C(=O)N=C(N)c1ccc(Cl)cc1` was run?
The activation was 2.16%.

Which activation does the source give for `Cc1ccc(Cl)cc1N1CCN(C(=O)c2cccc3c(=O)c(C)c(-c4ccccc4)oc23)CC1` here?
Its activation is 63.6% (active).

With `Cc1cccn2c(=O)c(/C=C(\C#N)S(=O)(=O)c3ccc(Cl)cc3)c(N3CCC(C(N)=O)CC3)nc12` as the compound, how does the activation read?
The activation was 9.75%.

For `O=C(Cc1ccc(Cl)cc1)NC(=S)Nc1ccccc1O`, which activation is on record?
Its activation is 128% (active).

`CCCN1C2CCCC1CC(NC(=O)NC13CC4CC(CC(C4)C1)C3)C2` (centres undefined) was tested. Which activation did it give?
Its activation is 0.55%.

How did the activation turn out when `CCCCCCCCCCCCN1C(=O)CSC1c1cccnc1` (centres undefined) was run?
The activation was 1.06%.

Which activation does the source give for `O=C(NCCc1ccccc1Cl)C1CCC(=O)N(CCCc2ccccc2)C1` (centres undefined) here?
The activation was -1.43%.

Which activation does the source give for `CCCNC(=O)c1ccc(N2CCC3(CC2)CC(c2ccc(Cl)cc2)=NO3)c([N+](=O)[O-])c1` here?
Its activation is 0.95%.
